SW480 rerep: A quantitative high throughput screen for small molecules that induce DNA re-replication in SW480 colon adenocarcinoma cells. SW480 DNA re-replication, Hoechst DNA content imaging, 48 h. AID 624297, 2012. actives 1.8% (n = 340,000). Potency, µM (doses to about 46.1 µM), for inactives: at the top dose re-replication activation, actives largely listed as activators; note: potency is the fitted concentration of half-maximal effect; % of control where 0% means no effect; nearly all actives have a fitted effect of over 55% in size
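Image-based read-out: total Hoechst fluorescence of nuclei (405 nm excitation, 500-530 nm emission), with hits raising the fraction of high-intensity nuclei. SW480 colon cells incubated 48 hr with compounds at 37 C.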
MCF10A rerep: A quantitative high throughput screen for small molecules that induce DNA re-replication in MCF 10a normal breast cells. Potency, µM (doses to about 46.1 µM), for inactives: at the top dose activity, positive = re-replication, actives largely listed as activators. actives 2.9% (n = 350,000). AID 624296, 2012. MCF 10A DNA re-replication, Hoechst nuclear intensity, 48 h; note: potency is the fitted concentration of half-maximal effect; % of control where 0% means no effect; nearly all actives have a fitted effect of over 50% in size
hERG WT inh: qHTS for Inhibitors of KCHN2 3.1: Wildtype qHTS; U2OS, BacMam KCNH2, thallium flux FluxOr; hits give low values; Voltage-gated inwardly rectifying potassium channel KCNH2 (Homo sapiens), Q12809; activity change, % at 1.84 µM; actives 0.37% (n = 340,000);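 active = maximum activity change below -70%; inconclusive = maximum activity change between -70% and -50%; inactive = maximum activity change above -50%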; note: % is set by controls: 0 for no effect and ±100 for the full control effect
Target sequence (Q12809 whole entry, looked up): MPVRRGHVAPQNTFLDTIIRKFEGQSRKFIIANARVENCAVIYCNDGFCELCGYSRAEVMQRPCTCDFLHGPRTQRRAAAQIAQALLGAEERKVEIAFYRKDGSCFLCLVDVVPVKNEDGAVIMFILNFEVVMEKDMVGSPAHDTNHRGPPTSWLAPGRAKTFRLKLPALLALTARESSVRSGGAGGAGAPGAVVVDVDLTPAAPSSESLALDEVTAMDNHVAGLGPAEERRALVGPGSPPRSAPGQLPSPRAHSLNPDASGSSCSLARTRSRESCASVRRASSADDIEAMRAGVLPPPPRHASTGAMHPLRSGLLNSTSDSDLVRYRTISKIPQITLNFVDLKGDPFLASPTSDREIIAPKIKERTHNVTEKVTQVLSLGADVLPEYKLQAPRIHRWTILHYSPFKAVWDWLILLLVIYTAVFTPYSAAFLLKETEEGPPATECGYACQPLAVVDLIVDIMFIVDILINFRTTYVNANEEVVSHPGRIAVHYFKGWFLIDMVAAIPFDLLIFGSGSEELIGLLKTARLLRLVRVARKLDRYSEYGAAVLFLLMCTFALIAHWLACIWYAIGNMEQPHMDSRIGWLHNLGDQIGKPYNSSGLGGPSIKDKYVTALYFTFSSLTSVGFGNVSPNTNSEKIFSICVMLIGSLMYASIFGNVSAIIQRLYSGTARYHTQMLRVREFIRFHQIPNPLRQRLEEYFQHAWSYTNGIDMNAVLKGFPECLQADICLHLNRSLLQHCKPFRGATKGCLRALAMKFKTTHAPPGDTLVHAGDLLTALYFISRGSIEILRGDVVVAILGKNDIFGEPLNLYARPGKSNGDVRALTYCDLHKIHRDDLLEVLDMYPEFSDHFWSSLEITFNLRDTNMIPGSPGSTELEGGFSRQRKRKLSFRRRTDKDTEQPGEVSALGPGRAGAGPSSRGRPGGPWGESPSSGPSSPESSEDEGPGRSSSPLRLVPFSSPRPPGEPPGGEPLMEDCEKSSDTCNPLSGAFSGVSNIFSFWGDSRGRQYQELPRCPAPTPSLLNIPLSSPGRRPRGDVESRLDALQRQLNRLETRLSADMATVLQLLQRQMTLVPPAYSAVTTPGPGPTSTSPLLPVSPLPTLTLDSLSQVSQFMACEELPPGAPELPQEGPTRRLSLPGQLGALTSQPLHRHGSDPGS
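U2OS cells were transduced with wild-type KCNH2 virus (2.03 x 10^8 / mL) for 4 h at room temperature, then cultured overnight at 37 C. Thallium flux was read with FluxOr dye. Rate constants were normalized to DMSO controls.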
KB-3-1 cytotox: qHTS assay for MDR1-selective chemotherapeutics: Primary screen using the parental adenocarcinoma cell KB-3-1; KB-3-1 viability, CellTiter-Glo ATP luminescence, 72 h; Potency, µM (series often up to 46.1 µM), hits mostly cytotoxic; actives 1.4% (n = 400,000); note: potency is the fitted concentration of half-maximal effect; % is set by controls: 0 for no effect and ±100 for the full control effect; nearly all actives have a fitted effect of over 60% in size
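Here the drug-naive KB-3-1 line serves as comparator for MDR sub-line selectivity; cells received compound titrations, 72 h at 37 °C, then CellTiter-Glo readout.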
KB-V1 cytotox: qHTS assay for MDR1-selective chemotherapeutics: Primary screen using the drug-selected MDR subline cells KB-V1; KB-V1 MDR cells viability, CellTiter-Glo, 72 h; Potency, µM (top dose mostly 46.1 µM), usual class: cytotoxic; actives 3.4% (n = 400,000); note: potency is the fitted concentration of half-maximal effect; % is set by controls: 0 for no effect and ±100 for the full control effect; nearly all actives have a fitted effect of over 60% in size
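Compound-treated KB-V1 multidrug-resistant cells, 72 h, 37 degrees C; viability by CellTiter-Glo. Fitted qHTS curves give the values.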
KCNH2 3.1 inh: qHTS for Inhibitors of KCHN2 3.1: Mutant qHTS | actives 0.95% (n = 340,000) | U2OS KCNH2 3.1, thallium flux FluxOr; hits give low values | AID 720553, 2013 | activity change, % (tested at about 1.8 µM) | Potassium voltage-gated channel subfamily H member 2, brain isoform KCNH2 3.1 (human);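 active = maximum activity change below -70%; inconclusive = maximum activity change from -70% to -50%; inactive = maximum activity change above -50%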;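 note: thallium influx rate constant from kinetic fluorescence after stimulation buffer; % is set by controls: 0 for no effect and ±100 for the full control effect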
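Channel expression came from 3.1 mutant virus (1.77 x 10^8 /mL) applied to suspended U2OS cells for 4 h. Flux was tracked with FluxOr dye plus Red40 quencher, and kinetic rate constants normalized to controls.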
* marks the source's active call; other numbers are inactive results; i = inactive; ? = inconclusive; . = no result shown; ! = repeats disagree; [ ] = dose if it differs, or a comment. Most compounds without a hit are left out; they make up all but 7.6% or so of the library. Unless noted, calls come from the whole dose curve; as a rule, active = well fitted curve in the direction sought with a large enough effect; inconclusive = small, poorly fitted or top-dose-only effect, or another doubt; inactive = no such curve, though single readings can be large; an effect the other way counts as inactive or inconclusive.

SMILES	SW480 rerep	MCF10A rerep	hERG WT inh	KB-3-1 cytotox	KB-V1 cytotox	KCNH2 3.1 inh
O=C1C2CCCN2C(c2cccs2)N1c1ccc(Cl)cc1 (stereo not given)	3%	?	5	?	?	3
NC(=O)c1sc2nc3c(c(-c4cccs4)c2c1N)CCCC3	-422%	?	.	.	.	.
C/C(=N\NC(N)=S)C12CC3CC(CC(C3)C1)C2	26µM*	7.3µM*	-2	i	i	-1
COC(=O)[C@@]12CCCCN1[C@H](c1ccc(-c3ccc(Cl)c(Cl)c3)c(OC)c1)[C@H]1C(=O)N(C)C(=O)[C@H]12	-5%	-14%	-20	i	i	13
C/C=C/C(=O)OCC(=O)Nc1ccc(OC)c(Cl)c1	-1%	?	3	i	i	-6
COc1ccc(CCN)cc1OC	1%	13%	1	i	i	7
NCC[C@H](O)C(=O)N[C@H]1C[C@@H](N)[C@@H](O[C@H]2O[C@@H](CN)[C@@H](O)[C@@H](O)[C@@H]2N)[C@@H](O[C@H]2O[C@@H](CO)[C@@H](O)[C@@H]2O)[C@@H]1O	0%[20.6 µM]	1%[20.6 µM]	.	.	.	.
C=C1CC[C@@]2(O)[C@H]3Cc4ccc(O)c5c4[C@@]2(CCN3CC2CC2)[C@H]1O5	-1%	-16%	-2	i	i	7
Cc1nnc(NC(=O)c2cccn(Cc3cccc([N+](=O)[O-])c3)c2=O)s1	.	.	.	i	i	.
COc1ccccc1OCC(=O)N1CCCC(N2CCN(c3ccc(F)cc3)CC2)C1 (stereo not given)	3%	0%	19	i	i	2
O=c1ccc2c(O)c3ccoc3cc2o1	0.18µM*	11%	-1	i	i	-2
CSCCC(c1nnnn1-c1ccc2c(c1)OCCO2)N1CCC(n2c(=O)[nH]c3ccccc32)CC1 (stereo not given)	.	.	.	i	?	.
Oc1cc[c]([Hg][Cl])cc1	?	1.1µM*	.	.	.	.
C=CCn1c(O)c(C=NCCN2CCNCC2)c(=O)[nH]c1=O	-5%	0%	-3	i	i	-2
N=C(N)c1c(O)n(C2CCCCC2)c(=O)n(C2CCCCC2)c1=O	?	?	-1	21µM*	i	-15
CC(C)(C)c1cc(C=C(C#N)C#N)cc(C(C)(C)C)c1O	-45%	?	-1	1.3µM*	1µM*	-7
COCCCn1c(N)c(C(=O)Nc2ccccc2)c2nc3ccccc3nc21	21µM*	?	-5	?	i	-24
c1ccc2c(c1)cc1ccc3cccc4ccc2c1c34	21µM*	?	-9	i	i	-3
CC(C)CC(NC(=O)CCCNC(=O)CCC(=O)OC1O[C@H]2OC3(C)CC[C@H]4[C@H](C)CCC(C1C)C24OO3)C(=O)O (stereo not given in full)	8.2µM*	24%	-6	7.3µM*	?	5
CC(=O)O[C@@H]1/C=C/[C@](C)(O)C[C@@H](C)C/C=C/[C@H]2[C@@H]3O[C@]3(C)[C@@H](C)[C@H]3[C@H](Cc4ccccc4)NC(=O)[C@@]312	2.6µM*	1.5µM*	1	i	i	4
CC1=CC(=C2C(=O)NC(=S)NC2=O)C=C(C(F)(F)F)N1Cc1ccccc1	3.7µM*	3.3µM*	-2	2.6µM*	12µM*	-12
Oc1cccc[c]1[Hg][Cl]	?	14%	.	.	.	.
COc1ccccc1NC(=O)COC(=O)c1cn(C)c2ccccc12	-5%	9%	18	i	9.2µM*	-1
Cc1ccc(Cn2cc(C=O)c3ccccc32)cc1	?	?	-4	?	?	0
CCOC(=O)[C@]12Cc3cc(Cl)ccc3[C@H]1N(Cc1ccccc1)C(=O)c1cc(OC)ccc12	.	.	.	2.6µM*	7.3µM*	.
SMILES	SW480 rerep	MCF10A rerep	hERG WT inh	KB-3-1 cytotox	KB-V1 cytotox	KCNH2 3.1 inh
COC(=O)c1ccc(NC(=O)c2cccn(Cc3ccccc3C)c2=O)cc1	.	.	.	i	?	.
COC(=O)[C@@]1(C)CC[C@]2(C)CC[C@@]3(C)C(=CC(=O)C4[C@@]5(C)CC[C@H](O)C(C)(C)[C@@H]5CC[C@]43C)[C@H]2C1 (stereo not given in full)	-72%	2%	3	i	?	-11
CC12Cc3cnoc3C=C1CCC1C2CCC2(C)C1CCC2(C)O (stereo not given)	1%	?	-11	6.5µM*	?	-2
CCCCCN1C(=O)c2cc(OC)ccc2[C@@]2(C(=O)OCC)Cc3cc(Cl)ccc3[C@@H]12	.	.	.	0.65µM*	1.6µM*	.
COc1cc(/C=N/NP(=S)(c2ccccc2)c2ccccc2)ccc1O	-1%	11µM*	-19	i	i	9
COc1cc(CC2C(=O)N(C)C(=O)N(C)C2=O)ccc1OCc1ccccc1	?	5.2µM*	17	i	?	9
COc1ccc2c(c1OC)C[N+]1([O-])CCc3cc4c(cc3C1C2)OCO4 (stereo not given)	-4%	-21%	1	i	i	0
Cn1ncnc2c(=O)n(C)c(=O)nc1-2	0%	18µM*	-3	0.65µM*	0.73µM*	-17
CC1C(c2ccccc2)OCCN1C (stereo not given)	-2%	1%	17	i	i	.
COC(=O)C1=C(c2ccc(F)cc2F)C[C@@H]2CC[C@H]1N2C(=O)N1CCCC1	-4%	16%	-16	i	i	7
CN1C(=S)CN=C(c2ccccc2)c2cc(Cl)ccc21	-4%	1%	.	.	.	.
CCn1c(O)c(/C=N/NC(=O)c2ccncc2)c(=O)[nH]c1=S	1%	24%	-22	i	i	-12
CCCCCCCCCC(CC)c1ccc(S(=O)(=O)O)cc1 (stereo not given)	?	1%	.	.	.	.
CCOC(=O)[C@]12Cc3cc(C)ccc3[C@H]1N(C)C(=O)c1cc(OC)ccc12	.	.	.	7.3µM*	i	.
CN(C)C(=S)SC(=S)N(C)C	2.7µM*	3%	.	.	.	.

Source: PubChem
